CYP2C19 act = cytochrome P450 2C19 (human) activation | P33261 | recombinant CYP2C19, luciferin-H EGE luminescence; active compounds read high; 0 = fully inhibited enzyme, 1 = untreated enzyme | activation factor at 5 µM | 96,000 tested, under 10 active | AID 1025;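 active means activation factor of at least 2 at 5 µM in the primary screen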
Target sequence (P33261 whole entry, looked up): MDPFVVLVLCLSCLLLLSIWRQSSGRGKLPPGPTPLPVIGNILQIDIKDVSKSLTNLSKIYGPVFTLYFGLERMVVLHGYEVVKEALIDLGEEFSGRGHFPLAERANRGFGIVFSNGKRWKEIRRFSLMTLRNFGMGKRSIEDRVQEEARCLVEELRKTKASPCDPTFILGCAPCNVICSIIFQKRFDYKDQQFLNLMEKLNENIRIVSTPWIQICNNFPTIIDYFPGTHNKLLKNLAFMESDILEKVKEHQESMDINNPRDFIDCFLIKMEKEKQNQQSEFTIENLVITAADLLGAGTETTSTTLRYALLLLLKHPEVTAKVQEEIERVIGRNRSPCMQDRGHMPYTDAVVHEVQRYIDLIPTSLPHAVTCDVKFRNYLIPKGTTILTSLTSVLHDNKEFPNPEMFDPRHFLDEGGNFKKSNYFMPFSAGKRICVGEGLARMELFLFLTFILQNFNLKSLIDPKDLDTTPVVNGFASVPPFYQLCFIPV
CYP2C9 activ = CYP2C9 (human) activation; P11712; recombinant CYP2C9, luciferin-H conversion, luminescence; active compounds read high; factor 1 = untreated enzyme, 0 = blocked; activation factor at 5 µM; actives 1.4% (n = 96,000); AID 1024;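 active means activation factor of 2 or more for CYP2C9 at a 5 µM dose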
CYP2C9 inhib = blocks human cytochrome P450 2C9; inhibition, % at 5 µM; AID 777; actives 20% (n = 96,000); CYP2C9 Supersomes, luciferin-H conversion, luminescence;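 active means blocking of liver enzyme CYP2C9 beyond about 50% at 5 µM, limit read from the data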
CYP2C19 inhib = inhibitors of human CYP2C19; P33261; CYP2C19 Supersomes, luciferin-H EGE luminescence, 30 min; inhibition, % at 5 µM; actives 21% (n = 96,000); AID 778;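 active means CYP2C19 inhibition above a set limit at 5 µM in the primary screen, cut at about 50% in these data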
PTK2B oligo ant = blocks oligomerization of human Pyk2 in cells | Q293 cells, Pyk2 FERM NanoBiT luminescence; active compounds read low | Q14289 | z-score (the deposit names both 25 µM and 10 µM) | actives 0.83% (n = 99,000);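 active means Z-score of -3 or lower, scaled per plate to the spread of control and sample wells; inactive means z-score above -3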;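 further: negative z-score means lost luminescence so less FERM oligomerization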
Numbers stand for hits; – = inactive; · = no result shown. Compounds with a hit are over-represented: about 28% of the library has one in this group of screens.

SMILES	CYP2C19 act	CYP2C9 activ	CYP2C9 inhib	CYP2C19 inhib	PTK2B oligo ant
CCCCOc1ccc(Cl)cc1CSc1n[nH]c(C)n1	–	–	64	85	–
CCn1c(SCc2nc3ccccc3[nH]2)nnc1-c1cccnc1	–	–	–	78	–
CC(=O)c1c(C)nc(-c2ccc(Cl)cc2)nc1N=CN(C)C	–	–	51.4	–	–
COc1ccnc(N=CNOCc2cccc(Cl)c2Cl)c1C#N	–	–	–	58	–
CCOC(=O)c1cnn(-c2nc(-c3cccc(F)c3)cs2)c1C(F)(F)F	–	–	72.1	–	–
CCOC(=O)c1[nH]c2ccc(OC)cc2c1NC(=O)CN1CCSCC1	–	–	59	76	–
CCOc1cc(/C=N\O)cc(Cl)c1OCC	·	·	·	·	–
O=C(Cc1ccccc1)Nc1cccc(N2CCCC2)c1	–	–	77	–	–
O=C(Nc1ccc2c(c1)OCO2)OCc1ccccc1	–	–	–	92	–
CCN(CC)S(=O)(=O)c1cccc(-c2nnc(SCCOc3ccc(Cl)cc3)o2)c1	–	2	–	61.1	–
CCOC(=O)C1=C(C)NC(C)=C(C(=O)OCC)C1C(=O)O	–	–	–	–	–
O=C(COC(=O)c1cccnc1Nc1ccccc1F)NCCN1C(=O)CSC1=O	–	–	–	84.2	–
O=c1c2ccccc2sn1-c1ccc(S(=O)(=O)N2CCCCC2)cc1	·	·	·	·	–
O=C(CCN1CCN(c2ccc(Cl)cc2)CC1)Nc1ccccc1F	–	–	50.8	–	–
COc1ccc(Nc2nc(Nc3ccc(OC)cc3)nc(SC3=NCCS3)n2)cc1	–	–	64	59	–
Cc1ccccc1C(=O)Oc1ccc(Sc2ccc(O)cc2)cc1	–	–	–	–	·
CCn1nnc(-c2ccccc2NC(=O)c2cc(OC)cc(OC)c2)n1	–	–	–	–	–
Cc1nn(Cc2ccc(Cl)cc2)c(C)c1NC(=O)c1cc(-c2ccc3c(c2)OCO3)on1	–	–	54	–	–
CCN1CCN(c2ncnc3c2oc2nc(C(C)C)c4c(c23)CCC4)CC1	–	–	–	–	·
O=C(OCCN1C(=O)c2ccccc2C1=O)c1ccc(S(=O)(=O)N2CCCCCC2)cc1	–	–	82.0	–	–
Cc1ccc(C)c(NC(=S)NNC(=O)c2csc(C(C)C)c2)c1	·	·	·	·	–
COC(=O)CNC(=O)c1c(C)cc(=O)oc1C	–	–	–	–	–
Cc1ccc2c(CN3C(=O)NC4(CCCCC4)C3=O)cc(=O)oc2c1C	–	–	–	–	–
CCOC(=O)c1ccc(NC(=O)CN(Cc2ccc(Cl)cc2)S(C)(=O)=O)cc1	–	–	83	94	–
O=C(O)CC(c1cccc2ccccc12)n1cccc1 (stereo not drawn)	–	–	50.8	–	–
SMILES	CYP2C19 act	CYP2C9 activ	CYP2C9 inhib	CYP2C19 inhib	PTK2B oligo ant
COCCCNc1oc(COc2ccc(Cl)cc2Cl)nc1C#N	–	–	94	99	–
CCN(CC)CCCNc1oc(-c2cccc(Cl)c2)nc1C#N	–	–	–	–	–
S=c1[nH]nc(CSc2nc3ccccc3s2)n1C1CCCCC1	–	–	–	–	–
Cc1cc(C)c2c(c1)-c1c(ssc1=S)C(C)(C)N2C(=O)CSc1nncn1C	–	–	–	–	–
COCc1cc(=O)[nH]c(/N=C(\N)Nc2ccccc2C)n1	–	–	–	–	–
CCOc1ccc(NC(=O)CCN2CCN(c3ccccc3OC)CC2)cc1	–	–	–	–	–
COc1cccc(N(C(=O)c2cccs2)c2nc3ccccc3s2)c1	–	–	–	–	–
CC1(C)CC(=O)C/C(=N/NC(=O)CCCOc2ccc(Cl)cc2Cl)C1	–	–	–	–	–
CC(C)(C)n1nnnc1C(c1cccs1)N(Cc1ccccc1)Cc1cccnc1 (stereo not drawn)	–	–	–	–	-4.18
O=C(c1ccco1)N1CCN(c2nc3ccsc3c(=O)s2)CC1	–	–	64.4	–	·
CCn1nnc(-c2ccccc2NC(=O)c2cnccn2)n1	·	·	·	·	–
C/C(CC(=O)Nc1ccc(OCc2ccccc2)cc1)=N\NC(=O)C(=O)Nc1ccc(C)c(Cl)c1	–	–	–	–	–
COC(=O)c1cc(Br)c(=O)n(-c2cc(C)on2)c1	–	–	50	59	–
S=C(NCc1ccccn1)Nc1ccc(Cl)cc1Cl	–	–	–	66	–
O=C(N1CCOCC1)N1CCCC(c2nc(-c3cccs3)no2)C1 (stereo not drawn)	–	–	–	–	–
Cc1cccc(-c2c3c(=O)n(C)c(=O)n(C)c3cn2C2CCCCC2)c1	–	–	–	–	–
S=C(NCCSCc1ccccc1Cl)Nc1ccccc1	–	–	–	96.2	–
COc1ccc(OC)c(NC(=O)c2c(NC(=O)CNCc3ccco3)sc3c2CCC3)c1	–	–	64.6	–	–
CC(C)C(=O)c1cc2c(cc1NC(=O)c1cccs1)OCCO2	–	–	–	–	–
O=C(O)C1CCCN1C(=O)Oc1ccccc1 (stereo not drawn)	–	–	–	–	–
Cn1c(=O)c2c(nc(N3CCN(Cc4ccccc4)CC3)n2CC(=O)c2ccccc2)n(C)c1=O	·	·	·	·	–
O=C(NCCCn1ccnc1)c1cc(S(=O)(=O)N2CCOCC2)c(Cl)cc1Cl	–	–	96.3	71.5	–
CCOC(=O)c1[nH]c2ccc(OC)cc2c1NC(=O)CCN1CCC(C)CC1	–	–	–	–	·
CCCCN1CCc2c([nH]c3c(C)cccc23)C1=O	–	–	–	–	–
Nc1nc(SCC(=O)N2CCCc3ccccc32)[nH]c(=O)c1-c1ccccc1	–	–	51.1	–	–
SMILES	CYP2C19 act	CYP2C9 activ	CYP2C9 inhib	CYP2C19 inhib	PTK2B oligo ant
O=C(NCCN1CCOCC1)c1ccc2c(c1)N(Cc1ccccc1)C(=O)CS2	–	–	–	–	–
COc1ccc(-c2oc3ncnc(NCCCN4CCOCC4)c3c2-c2ccc(OC)cc2)cc1	–	–	94	–	–
Cc1ccn2c(C(=O)N/N=C\c3ccccc3[N+](=O)[O-])c(C)nc2c1	·	·	·	·	–
O=C(N/N=C/c1cn(-c2ccccc2)nc1-c1ccc(F)cc1)c1ccc(Br)o1	–	–	–	–	–
CCOc1ccc(OCC)c(NC(=O)CN2CCN(c3cccc(C)c3C)CC2)c1	·	·	·	·	–
CC(=O)Nc1ccc(SCC(=O)c2cc(C)n(Cc3cccs3)c2C)cc1	–	–	63	–	–
N#Cc1cccc(NC(=O)Cn2c3[n+](c4ccc(C(F)(F)F)cc42)CCCCC3)c1	·	·	·	·	–
Cc1cc(C)c2cc(CN(CCO)C(c3nnnn3Cc3ccc(F)cc3)C(C)C)c(=O)[nH]c2c1 (stereo not drawn)	–	–	93	76	·
CN(C)CCN(Cc1ccccc1)c1ccnc(N(C)C)c1C#N	–	–	–	–	–
CC1CCCCN1C(=O)Nc1cccc(Cl)c1 (stereo not drawn)	–	–	–	70	–

Screens from PubChem BioAssay.
